{"source": "ChEMBL document CHEMBL3988442", "about": "“University of Dundee, Small-Polar-MMV Screening Library” (2021)", "target": "T1, Methionyl-tRNA synthetase, putative (Leishmania donovani (strain BPK282A1)) (UniProt E9BF75)", "T1 sequence (whole entry)": "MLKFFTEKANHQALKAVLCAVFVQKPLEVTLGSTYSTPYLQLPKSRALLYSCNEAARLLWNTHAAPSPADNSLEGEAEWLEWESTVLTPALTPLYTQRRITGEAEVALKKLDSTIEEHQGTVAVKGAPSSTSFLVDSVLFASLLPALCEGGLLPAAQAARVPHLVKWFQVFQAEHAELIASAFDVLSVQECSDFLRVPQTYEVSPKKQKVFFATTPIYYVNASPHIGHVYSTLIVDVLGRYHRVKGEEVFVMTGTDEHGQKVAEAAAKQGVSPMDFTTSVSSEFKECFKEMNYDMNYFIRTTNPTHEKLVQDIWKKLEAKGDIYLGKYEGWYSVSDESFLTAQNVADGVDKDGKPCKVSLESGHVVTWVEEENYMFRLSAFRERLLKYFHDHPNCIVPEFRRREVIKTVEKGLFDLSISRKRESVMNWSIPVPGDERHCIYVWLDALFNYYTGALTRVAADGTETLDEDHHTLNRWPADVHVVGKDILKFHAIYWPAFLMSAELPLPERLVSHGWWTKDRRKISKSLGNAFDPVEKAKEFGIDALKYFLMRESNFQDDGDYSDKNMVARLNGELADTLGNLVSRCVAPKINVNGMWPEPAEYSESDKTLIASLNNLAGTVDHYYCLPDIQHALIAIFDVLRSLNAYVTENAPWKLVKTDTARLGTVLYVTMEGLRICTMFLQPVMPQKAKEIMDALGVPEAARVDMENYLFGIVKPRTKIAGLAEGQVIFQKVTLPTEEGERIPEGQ", "test": "Leishmania donovani Methionine tRNA synthetase (LdMetRS):v7. Dose response assay", "assay_type": "functional", "design": "conc 80 nM, time 150 minutes", "data": [{"smiles": "Fc1cccc(OC[C@@H]2CCCN2)c1Oc1ccc(Cl)cc1", "values": [{"measurement": "PXC50", "setting": "MAX_EFFECT 8.488612836", "result": "< 4"}, {"measurement": "PXC50", "setting": "MAX_EFFECT 13.00639659", "result": "< 4"}]}, {"smiles": "Cc1nc(N2CCCCC2)c2c(-c3cccs3)csc2n1", "values": [{"measurement": "PXC50", "setting": "MAX_EFFECT 30.98236776", "result": "< 4"}, {"measurement": "PXC50", "setting": "MAX_EFFECT 31.29770992", "result": "< 4"}]}, {"smiles": "Cc1sc2nc(-c3cccs3)nc(N(C)CC(=O)N3CCCC3)c2c1C", "values": [{"measurement": "PXC50", "setting": "MAX_EFFECT 37.40458015", "result": "< 4"}, {"measurement": "PXC50", "setting": "MAX_EFFECT 42.06549118", "result": "< 4"}]}, {"smiles": "OC1CCc2cc(Cl)cc(Cl)c21", "note": "(stereo not drawn)", "values": [{"measurement": "PXC50", "setting": "MAX_EFFECT 6.26349892", "result": "< 3"}, {"measurement": "PXC50", "setting": "MAX_EFFECT 9.69581749", "result": "< 3"}]}, {"smiles": "COc1ccc(NC[C@@H](N)CC(C)C)c(Oc2ccc(Cl)cc2)n1", "values": [{"measurement": "PXC50", "setting": "MAX_EFFECT 6.560636183", "result": "< 4"}, {"measurement": "PXC50", "setting": "MAX_EFFECT 6.651376147", "result": "< 4"}]}, {"smiles": "O=C(c1c[nH]cn1)N1CCC(F)(F)C2(CCN(c3ncccn3)C2)C1", "note": "(stereo not drawn)", "values": [{"measurement": "PXC50", "setting": "MAX_EFFECT 6.572769953", "result": "< 4"}, {"measurement": "PXC50", "setting": "MAX_EFFECT 11.2962963", "result": "< 4"}]}, {"smiles": "Cc1nc(NC(CC(C)C)C(=O)O)c2c3c(sc2n1)CCC3", "note": "(stereo not drawn)", "values": [{"measurement": "PXC50", "setting": "MAX_EFFECT 14.004914", "result": "< 4"}, {"measurement": "PXC50", "setting": "MAX_EFFECT 14.57286432", "result": "< 4"}]}, {"smiles": "Cc1nc(N2CCC(N3CCSCC3)CC2)c2ccsc2n1", "values": [{"measurement": "PXC50", "setting": "MAX_EFFECT 8.29015544", "result": "< 4"}, {"measurement": "PXC50", "setting": "MAX_EFFECT 9.042553191", "result": "< 4"}]}, {"smiles": "CCc1nc(NCCO)c2cc(CC)sc2n1", "values": [{"measurement": "PXC50", "setting": "MAX_EFFECT 6.532663317", "result": "< 4"}, {"measurement": "PXC50", "setting": "MAX_EFFECT 10.07371007", "result": "< 4"}]}, {"smiles": "Nc1noc2ccc(-c3cnc4ccc(NCCN5CCOCC5)nn34)cc12", "values": [{"measurement": "PXC50", "setting": "MAX_EFFECT -0.438596491", "result": "< 4"}, {"measurement": "PXC50", "setting": "MAX_EFFECT -1.041666667", "result": "< 4"}]}, {"smiles": "CC1CCc2c(sc3nc(CN4CCOCC4)nc(NCC4CC4)c23)C1", "note": "(stereo not drawn)", "values": [{"measurement": "PXC50", "setting": "MAX_EFFECT 17.08542714", "result": "< 4"}, {"measurement": "PXC50", "setting": "MAX_EFFECT 17.93611794", "result": "< 4"}]}, {"smiles": "Cc1sc2nc(C(F)(F)F)nc(N3CCN(S(C)(=O)=O)CC3)c2c1C", "values": [{"measurement": "PXC50", "setting": "MAX_EFFECT 4.699738903", "result": "< 4"}, {"measurement": "PXC50", "setting": "MAX_EFFECT -2.872062663", "result": "< 4"}]}, {"smiles": "CN(c1ncnc2c1CCC2)C1CCCN(c2cccnn2)C1", "note": "(stereo not drawn)", "values": [{"measurement": "PXC50", "setting": "MAX_EFFECT 11.7370892", "result": "< 4"}, {"measurement": "PXC50", "setting": "MAX_EFFECT 15.37037037", "result": "< 4"}]}, {"smiles": "OB1OCc2cc(C(F)(F)F)ncc21", "values": [{"measurement": "PXC50", "setting": "MAX_EFFECT 8.490566038", "result": "< 4"}, {"measurement": "PXC50", "setting": "MAX_EFFECT 11.87214612", "result": "< 4"}]}, {"smiles": "COCCNc1nc(-n2nc(C)cc2C)nc2sc3c(c12)CCCC3", "values": [{"measurement": "PXC50", "setting": "BOTTOM 1.301145561, HILLSLOPE 1.464534306, MAX_EFFECT 52.38095238, TOP 100.0", "result": 4.33}, {"measurement": "PXC50", "setting": "BOTTOM -0.0791, HILLSLOPE 1.372664479, MAX_EFFECT 81.02766798, TOP 100.0", "result": 4.48}]}, {"smiles": "FC1(F)CCN(c2ccccc2)CC12CCN(c1ncccn1)C2", "note": "(stereo not drawn)", "values": [{"measurement": "PXC50", "setting": "MAX_EFFECT 8.920187793", "result": "< 4"}, {"measurement": "PXC50", "setting": "MAX_EFFECT 12.40740741", "result": "< 4"}]}, {"smiles": "Cc1nccn1CCCn1cncc1-c1ccc2c(c1)CC(C)N2C", "note": "(stereo not drawn)", "values": [{"measurement": "PXC50", "setting": "MAX_EFFECT 28.57142857", "result": "< 4"}, {"measurement": "PXC50", "setting": "MAX_EFFECT 43.36448598", "result": "< 4"}]}, {"smiles": "Cc1nc(NCCNC(=O)c2ccccc2)c2c3c(sc2n1)CCCC3", "values": [{"measurement": "PXC50", "setting": "MAX_EFFECT 14.39393939", "result": "< 4"}, {"measurement": "PXC50", "setting": "MAX_EFFECT 19.3877551", "result": "< 4"}]}, {"smiles": "Cc1cc(C)n(-c2nc(NC3CCCC3)c3c4c(sc3n2)CCCC4)n1", "values": [{"measurement": "PXC50", "setting": "MAX_EFFECT 22.91666667", "result": "< 4"}, {"measurement": "PXC50", "setting": "MAX_EFFECT 34.21052632", "result": "< 4"}]}, {"smiles": "Cc1nn(C)cc1-c1cc(C(F)(F)F)nc(NC2CCCCC2)n1", "values": [{"measurement": "PXC50", "setting": "MAX_EFFECT 7.049608355", "result": "< 4"}, {"measurement": "PXC50", "setting": "MAX_EFFECT 12.01044386", "result": "< 4"}]}, {"smiles": "Nc1nc(CSc2ncccn2)nc2sc3c(c12)CCCC3", "values": [{"measurement": "PXC50", "setting": "MAX_EFFECT 24.53333333", "result": "< 4"}, {"measurement": "PXC50", "setting": "MAX_EFFECT 26.98412698", "result": "< 4"}]}, {"smiles": "CC(=O)N1CCN(CC2OB(O)c3ccccc32)CC1", "note": "(stereo not drawn)", "values": [{"measurement": "PXC50", "setting": "MAX_EFFECT 12.26415094", "result": "< 4"}, {"measurement": "PXC50", "setting": "MAX_EFFECT 15.06849315", "result": "< 4"}]}, {"smiles": "COc1cccc(-c2cc(C(F)(F)F)nc(N3CCCC3)n2)c1", "values": [{"measurement": "PXC50", "setting": "MAX_EFFECT 5.303030303", "result": "< 4"}, {"measurement": "PXC50", "setting": "MAX_EFFECT 7.142857143", "result": "< 4"}]}, {"smiles": "COCCNc1nc(-n2nc(C)cc2C)nc2sccc12", "values": [{"measurement": "PXC50", "setting": "BOTTOM 2.201340626, HILLSLOPE 2.387703954, MAX_EFFECT 53.50877193, TOP 100.0", "result": 4.03}, {"measurement": "PXC50", "setting": "MAX_EFFECT 36.45833333", "result": "< 4"}]}, {"smiles": "COc1cc(C(=O)NC2CCCC2)cn2c(N3CCN(S(C)(=O)=O)CC3)ccc12", "values": [{"measurement": "PXC50", "setting": "BOTTOM 3.193013855, HILLSLOPE 0.707285439, MAX_EFFECT 58.33333333, TOP 100.0", "result": 4.17}, {"measurement": "PXC50", "setting": "BOTTOM -2.394752883, HILLSLOPE 0.813527414, MAX_EFFECT 65.35087719, TOP 100.0", "result": 4.43}]}, {"smiles": "CNc1nc(CN2CCOCC2)nc2sc3c(c12)CCC(C)C3", "note": "(stereo not drawn)", "values": [{"measurement": "PXC50", "setting": "MAX_EFFECT 4.668304668", "result": "< 4"}, {"measurement": "PXC50", "setting": "MAX_EFFECT 7.035175879", "result": "< 4"}]}, {"smiles": "Cc1nc(N2CC(N3CCCCC3C)C2)c2ccsc2n1", "note": "(stereo not drawn)", "values": [{"measurement": "PXC50", "setting": "MAX_EFFECT 5.319148936", "result": "< 4"}, {"measurement": "PXC50", "setting": "MAX_EFFECT 5.699481865", "result": "< 4"}]}, {"smiles": "CCc1nc(N2CCN(c3ccccn3)CC2)c2c3c(sc2n1)CCC3", "values": [{"measurement": "PXC50", "setting": "MAX_EFFECT 39.95098039", "result": "< 4"}, {"measurement": "PXC50", "setting": "MAX_EFFECT 40.86538462", "result": "< 4"}]}, {"smiles": "Fc1cccc(OCc2cnc[nH]2)c1Oc1ccc(Cl)cc1", "values": [{"measurement": "PXC50", "setting": "MAX_EFFECT 12.57995736", "result": "< 4"}, {"measurement": "PXC50", "setting": "MAX_EFFECT 14.69979296", "result": "< 4"}]}]}
